The values below come from PubChem BioAssay (NCI).

About 79,000 compounds went through this panel and 15% of them were active in at least one assay; those are over-represented in the sample as a whole. Values without a mark were called inactive. Active and inactive are the calls of the source. Rule as the data show it: active = growth inhibition above about 70%; inactive = the rest.

Assay [1] in a line: NCI Yeast Anticancer Drug Screen. Data for the rad50 strain (AID 155).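 Also: 0% = growth of vehicle-only cultures of the same strain.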 Conditions: S. cerevisiae rad50 strain growth inhibition; at 50.0 µM; stronger effect = higher value. A digest of the protocol:
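DNA repair mutant yeast, compound exposure, growth read-out; inhibition is taken relative to vehicle.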

Assay [2] can be described thus: NCI Yeast Anticancer Drug Screen. Data for the mec2-1 strain (AID 157). The settings on record: S. cerevisiae mec2-1 strain, at 50.0 µM, stronger effect = higher value. A digest of the protocol: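 Compounds were applied to mec2-1 yeast cells. Their growth was then compared with that of vehicle-treated cultures to give growth inhibition.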
The nature of assay [3]: NCI Yeast Anticancer Drug Screen. Data for the sgs1 mgt1 strain (AID 161).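 Also: 0% = growth of cultures given vehicle only.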 Conditions: S. cerevisiae sgs1 mgt1 strain, at 50.0 µM, stronger effect = higher value. A digest of the protocol:
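Compounds are added to genetically altered yeast, and growth is compared with cultures given vehicle alone to give percent inhibition.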

The nature of assay [4]: NCI Yeast Anticancer Drug Screen. Data for the cln2 rad14 strain (AID 165).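 Also: 0% = growth equal to vehicle treated cultures.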 The settings on record: S. cerevisiae cln2 rad14 strain, at 50.0 µM, stronger effect = higher value. A digest of the protocol: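 Strain: cln2 rad14 yeast, altered in cell cycle control and DNA damage repair. Read-out: growth inhibition vs vehicle.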
Assay [5] can be described thus: NCI Yeast Anticancer Drug Screen. Data for the bub3 strain (AID 167). The settings on record: S. cerevisiae bub3 mutant strain, at 50.0 µM, stronger effect = higher value. A digest of the protocol:
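In this screen, a yeast mutant lacking normal mitotic checkpoint function is challenged with compound. Relative growth versus vehicle gives the inhibition value.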

The nature of assay [6]: NCI Yeast Anticancer Drug Screen. Data for the mlh1 rad18 strain (AID 175). Conditions: S. cerevisiae mlh1 rad18 strain growth inhibition; at 50.0 µM; stronger effect = higher value. A digest of the protocol: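 A repair-deficient yeast strain is exposed to test compound, and growth is scored relative to vehicle-treated controls.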

On to `COC(=O)CC(NC(=O)CNC(=O)OCc1ccccc1)C(=O)NCC(=O)Oc1ccc([N+](=O)[O-])cc1` (stereo not given), for which the growth inhibition in assay [1] was 21%; in assay [2] it was 2%; in assay [3] it was 18.8%; in assay [4], 15.1%; in assay [5], -0.65%; in assay [6] it was 12%.

With `CC1(C)c2ccccc2C(=O)c2ccccc21`, the growth inhibition in assay [1] was 8.1%; in assay [2], 6.65%; in assay [3] it was 2.6%; in assay [4], -4.6%; in assay [5], -2.75%; in assay [6] it was 5.45%.

Regarding `ClC(Cl)=C(Cl)C(Cl)(Cl)Cl`, the growth inhibition is -23.8% in assay [1]; 20.9% in assay [2]; 0.95% in assay [3]; -16.5% in assay [4]; -5.65% in assay [5]; 5.4% in assay [6].

As for `N/C(CCOCC/C(N)=N\O)=N/O`, the growth inhibition in assay [1] was 16.8%; in assay [2] it was 25.4%; in assay [3], -22.4%; in assay [4] it was -1.85%; in assay [5], -2.3%; in assay [6] it was 6.5%.

As for `O=C1NCC2(CCN(CC3COc4ccccc4O3)CC2)N1c1ccccc1` (stereo not given), the growth inhibition in assay [1] is -23.3%; in assay [2], -18.2%; in assay [3] it was -21%; in assay [4] it was -2.95%; in assay [5], -3.2%; in assay [6], -34.5%.

With `C[N+](C)(C)c1cc[c]([Sn]([c]2ccc([N+](C)(C)C)cc2)([c]2ccc([N+](C)(C)C)cc2)[c]2ccc([N+](C)(C)C)cc2)cc1`, the growth inhibition in assay [1] was 16.4%; in assay [2], -5.75%; in assay [3], 20.2%; in assay [4], 6.65%; in assay [5] it was -0.15%; in assay [6], 11.3%.

In the case of `C=C1C(=O)OC2C1C(OC(=O)/C(=C/C)COC(C)=O)CC1(CO1)C1C(OC(=O)/C(=C/C)CO)C=C(C)C21` (stereo not given), the growth inhibition in assay [1] was -20.6%; in assay [2], -19%; in assay [3] it was -21.1%; in assay [4], 1.55%; in assay [5], -41.1%; in assay [6], -8.05%.

For the compound `O=C1c2ccccc2C(=O)c2c1nnn2-c1ccccc1`, the growth inhibition in assay [1] was 41.7%; in assay [2] it was 5.95%; in assay [3], 21.2%; in assay [4] it was -4.45%; in assay [5], 17.2%; in assay [6] it was -2.15%.

For the compound `Cc1ccc(NC(=S)Nc2ccccc2C)nc1`, the growth inhibition in assay [1] was 5.95%; in assay [2], 9.35%; in assay [3] it was 27.9%; in assay [4] it was 13.1%; in assay [5], 2.6%; in assay [6] it was 18.9%.

On to `CCCCOC(=O)NC(=O)c1cn(CCSCCOC(=O)NCCCCCCNC(=O)OCCSCCn2cc(C(=O)NC(=O)OCCCC)c(=O)[nH]c2=O)c(=O)[nH]c1=O`, for which the growth inhibition in assay [1] is -15.2%; in assay [2] it was -12.5%; in assay [3] it was -9.55%; in assay [4], 2.15%; in assay [5] it was -15.9%; in assay [6], -15.4%.

For `COc1ccc2c(c1)-c1cc(OC)ccc1C2c1ccccc1`, the growth inhibition in assay [1] was -1.1%; in assay [2], -9.15%; in assay [3], -7.6%; in assay [4] it was -57.5%; in assay [5] it was 5.15%; in assay [6] it was -7.25%.

Turning to `c1ccc2cc(N=NNc3ccc4ccccc4c3)ccc2c1`, the growth inhibition in assay [1] is 63.6%; in assay [2], -4.1%; in assay [3] it was 27.9%; in assay [4], -30.6%; in assay [5], 47.5%; in assay [6], 74% (active).

Consider `CC(/C=C/c1ccccc1)=N\N=C(C)\C=C\c1ccccc1`, for which the growth inhibition in assay [1] is 0.45%; in assay [2], -20.2%; in assay [3] it was -31.4%; in assay [4], 20.9%; in assay [5], -37.8%; in assay [6] it was -23.4%.

On to `CCOC(=O)N1c2ccccc2OC1C#N` (stereo not given), for which the growth inhibition in assay [1] is -17.3%; in assay [2], 1.3%; in assay [3], -4.4%; in assay [4], -33.1%; in assay [5], 51.3%; in assay [6], 13.5%.

`CCOC(=O)N1CCN(P(=O)(Nc2ccc3nc(NC(=O)OC)[nH]c3c2)Oc2ccccc2)CC1` (stereo not given): the growth inhibition in assay [1] is -38.5%; in assay [2] it was -6.9%; in assay [3], 0.55%; in assay [4] it was -9.4%; in assay [5], -9.65%; in assay [6], -37.1%.

Take `CCN(CC)C(=S)N/N=C/c1ccccn1`: the growth inhibition in assay [1] is 89.5% (active); in assay [2] it was 92% (active); in assay [3], 91% (active); in assay [4], 89.2% (active); in assay [5], 89.8% (active); in assay [6], 90.3% (active).

Regarding `Nc1ccccc1SC1CC(=O)N(c2cccc(Cl)c2)C1=O` (stereo not given), the growth inhibition in assay [1] is -10.6%; in assay [2], -25.4%; in assay [3], -4.7%; in assay [4], -7.3%; in assay [5], -1.05%; in assay [6] it was -25.1%.

`C=C(C)c1ccc(B2Nc3ccccc3N2)cc1`: the growth inhibition in assay [1] was 53.6%; in assay [2], 30.2%; in assay [3], 45.6%; in assay [4] it was 18.8%; in assay [5] it was 40.8%; in assay [6] it was 58.5%.

In the case of `N#C/C(=C\n1c(=S)[nH]c2ccccc21)c1nc2ccccc2s1`, the growth inhibition was -2.85% in assay [1]; -4.45% in assay [2]; -9.15% in assay [3]; -4.15% in assay [4]; 4.25% in assay [5]; 36.8% in assay [6].

Consider `Cc1cc(C)c(C(=O)CSC(=N)N)c(C)c1`, for which the growth inhibition in assay [1] is -4.45%; in assay [2], 11.3%; in assay [3], 7.5%; in assay [4], -6.6%; in assay [5], 9.55%; in assay [6], 2.4%.
